# Measured values from PubChem BioAssay (Tox21).
# “And” between values parts separate entries of the source, which are not always exact repeats. Identical values can stand only once. Records with an inconclusive call do not appear. A call without a number means that no potency is given here. More than one record can exist for a structure, and the calls need not agree. The source made the active and inactive calls. Unless noted, the call rests on the fitted dose curve; in most records, active means well fitted curve in the direction sought with a large enough effect in the repeat runs; inconclusive means weak or mixed curves; inactive means no such curve, though single readings can be large; an effect the other way counts as inactive or inconclusive.
# What was measured:
# [1] = qHTS assay to identify small molecule agonists of the sonic hedgehog signaling (Shh) pathway (AID 1259368; calls by dose curve;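 further: NIH/3T3-derived 3T3Gli1-Luc cells carrying a stable Gli1-driven firefly luciferase reporter; series mostly up to about 92 µM; nearly all actives have a fitted effect of over 15% in size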)
# Method in brief: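 NIH/3T3-derived 3T3Gli1-Luc cells with stably integrated Gli1-driven firefly luciferase, 2,000 cells/well, compounds added after 4 hr. Incubated 24 hr at 37C, 5% CO2; luminescence read after 30 min with luciferase reagent at room temperature.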
# [2] = qHTS assay to identify small molecule antagonists of the sonic hedgehog signaling (Shh) pathway (AID 1259369; calls by dose curve; further: nearly all actives have a fitted effect of over 45% in size; further: potency means the concentration at half of the fitted maximal effect)
# Method in brief: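 NIH/3T3-derived Gli1-Luc reporter cells plated 4 h, dosed with compound, then stimulated with conditioned medium for 24 h at 37 C. Firefly luciferase luminescence read after 30 min with detection reagent at room temperature.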
# [3] = biological target: Estrogen receptor beta (Homo sapiens) (UniProt Q92731); assay: qHTS assay to identify small molecule agonists of the estrogen receptor beta (ER-beta) signaling pathway (AID 1259377; active means well fitted activation curve with a large enough effect in the signal ratio in the repeat runs, not every such curve was filed as active; the % refers to the signal ratio; further: potency means the concentration at half of the fitted maximal effect)
# Chain of Estrogen receptor beta (Homo sapiens) (Q92731 whole entry, looked up): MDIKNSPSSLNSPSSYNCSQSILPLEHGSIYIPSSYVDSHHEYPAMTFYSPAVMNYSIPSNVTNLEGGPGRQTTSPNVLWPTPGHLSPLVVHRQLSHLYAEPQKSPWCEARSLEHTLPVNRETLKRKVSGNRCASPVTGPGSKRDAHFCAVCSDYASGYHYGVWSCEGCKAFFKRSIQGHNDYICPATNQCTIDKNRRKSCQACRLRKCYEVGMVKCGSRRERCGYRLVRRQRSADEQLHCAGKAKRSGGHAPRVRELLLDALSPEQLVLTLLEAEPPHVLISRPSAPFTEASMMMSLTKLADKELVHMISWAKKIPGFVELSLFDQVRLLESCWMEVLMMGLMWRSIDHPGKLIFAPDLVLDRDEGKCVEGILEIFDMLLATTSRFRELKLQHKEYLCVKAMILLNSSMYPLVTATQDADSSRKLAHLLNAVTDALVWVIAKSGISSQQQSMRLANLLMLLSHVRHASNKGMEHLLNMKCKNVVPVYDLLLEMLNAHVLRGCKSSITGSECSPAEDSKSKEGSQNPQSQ
# Method in brief: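 ER-beta-UAS-bla HEK293T cells in medium with 2% charcoal-stripped FBS were exposed to compounds for 16 h at 37C. Beta-lactamase reporter activity was read as fluorescence after 2 h with LiveBLAzer B/G FRET substrate at room temperature.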
# [4] = qHTS assay to identify small molecule agonists of the androgen receptor (AR) signaling pathway in the presence of an antagonist - cell viability counter screen (AID 1259379); further: nearly all actives have a fitted effect of over 25% in size; further: potency means the concentration at half of the fitted maximal effect
# Method in brief: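 MDA-kb2 cells (MMTV-luciferase, AR/GR), 3,000/well, 5 h attachment, then 3.0 µM nilutamide (final) and compounds at 15 concentrations. Viability by CellTiter-Fluor fluorescence after 16 h at 37 °C, 0% CO2, in the reporter wells.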
# [5] = qHTS assay to identify small molecule agonists of the estrogen receptor beta (ER-beta) signaling pathway - cell viability counter screen (AID 1259380); further: nearly all actives have a fitted effect of over 30% in size
# Method in brief: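 ER-beta-UAS-bla HEK293T cells in medium with 2% charcoal-stripped FBS, pre-incubated 6 hr, then treated 16 hr at 37C. Cytotoxicity read in the same wells by CellTiter-Glo luminescence after 30 min at room temperature.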
# [6] = qHTS assay to identify small molecule antagonists of the estrogen receptor beta (ER-beta) signaling pathway - cell viability counter screen (AID 1259382);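 further: HEK293T cells carrying ER-beta-UAS-bla reporter stimulated with estradiol; series mostly up to about 92 µM; nearly all actives have a fitted effect of over 55% in size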
# Method in brief: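 ER-beta-UAS-bla HEK293T cells in 2% charcoal-stripped FBS medium, treated with compound plus 1 nM 17-beta-estradiol for 16 h at 37C. Viability read by CellTiter-Glo luminescence after 30 min at room temperature in the same wells.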
# [7] = qHTS assay to identify small molecule agonists of the estrogen receptor alpha (ER-alpha) signaling pathway in the presence of an antagonist - cell viability counter screen (AID 1259386);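 further: cells exposed to compounds for 22 h at 37 °C before the viability read; nearly all actives have a fitted effect of over 30% in size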; further: potency means the concentration at half of the fitted maximal effect
# Method in brief: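 Cell viability in VM7Luc4E2 cells (endogenous full-length ER-alpha) measured by CellTiter-Fluor fluorescence in the same wells as the luciferase screen. Cells pre-cultured 5 days in charcoal-stripped serum, then treated 22 h with compounds at 15 concentrations plus 10.0nM ICI-182,780.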
# [8] = biological target: Progesterone receptor (Homo sapiens) (UniProt P06401); assay: qHTS assay to identify small molecule agonists of the progesterone receptor (PR) signaling pathway (AID 1346784; calls by dose curve; further: nearly all actives have a fitted effect of over 30% in size; further: potency means the concentration at half of the fitted maximal effect)
# Chain of Progesterone receptor (Homo sapiens) (P06401 whole entry, looked up): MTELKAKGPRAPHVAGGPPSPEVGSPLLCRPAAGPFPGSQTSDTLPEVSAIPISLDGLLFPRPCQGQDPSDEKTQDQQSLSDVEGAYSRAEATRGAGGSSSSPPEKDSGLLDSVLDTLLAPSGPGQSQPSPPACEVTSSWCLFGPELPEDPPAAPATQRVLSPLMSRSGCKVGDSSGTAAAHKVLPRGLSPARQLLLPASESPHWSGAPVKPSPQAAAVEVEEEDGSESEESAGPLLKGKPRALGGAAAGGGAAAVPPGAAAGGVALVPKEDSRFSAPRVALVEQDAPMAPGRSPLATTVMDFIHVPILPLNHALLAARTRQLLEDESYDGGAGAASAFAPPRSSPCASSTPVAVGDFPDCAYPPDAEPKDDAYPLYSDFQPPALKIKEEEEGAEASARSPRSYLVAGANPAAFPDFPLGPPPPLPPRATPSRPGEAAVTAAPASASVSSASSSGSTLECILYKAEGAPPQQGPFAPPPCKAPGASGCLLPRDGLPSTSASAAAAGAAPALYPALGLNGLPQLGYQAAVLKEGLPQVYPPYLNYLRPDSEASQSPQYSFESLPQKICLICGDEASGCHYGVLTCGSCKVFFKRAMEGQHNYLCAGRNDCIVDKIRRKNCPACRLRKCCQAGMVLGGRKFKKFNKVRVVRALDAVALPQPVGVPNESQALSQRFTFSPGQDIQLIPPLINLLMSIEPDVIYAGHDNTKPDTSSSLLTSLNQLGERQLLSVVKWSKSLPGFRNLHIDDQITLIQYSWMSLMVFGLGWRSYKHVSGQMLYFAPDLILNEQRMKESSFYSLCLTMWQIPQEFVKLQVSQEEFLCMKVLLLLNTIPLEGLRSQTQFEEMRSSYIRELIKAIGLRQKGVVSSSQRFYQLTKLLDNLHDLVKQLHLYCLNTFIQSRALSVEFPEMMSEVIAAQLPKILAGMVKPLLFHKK
# Method in brief: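 PR-UAS-bla HEK 293T cells (beta-lactamase reporter under UAS) in 2% charcoal-stripped FBS, dosed with 23 nL compound after 6 hr, incubated 16hr at 37C. LiveBLAzer B/G FRET substrate added, fluorescence read after 2 hours.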
# [9] = biological target: Progesterone receptor (Homo sapiens) (UniProt P06401); assay: qHTS assay to identify small molecule antagonists of the progesterone receptor (PR) signaling pathway (AID 1346795; active means well fitted inhibition curve with a large enough effect in the signal ratio in the repeat runs, not every such curve was filed as active; the % refers to the signal ratio)
# Method in brief: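 PR-UAS-bla HEK293T cells with beta-lactamase reporter under UAS control, in 2% charcoal-stripped FBS, treated with compounds plus 1 nM promegestone (R5020, final) for 16 hr at 37C. Read-out: FRET beta-lactamase substrate fluorescence after 2 hr at room temperature.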
# [10] = qHTS assay to identify small molecule antagonists of the progesterone receptor (PR) signaling pathway - cell viability counter screen (AID 1346798); further: series mostly up to about 92 µM; nearly all actives have a fitted effect of over 50% in size
# Method in brief: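 PR-UAS-bla HEK293T cells, 3,000/well in 2% charcoal-stripped FBS medium, dosed with compounds plus R5020 agonist and incubated 16 h at 37C. Viability then measured in the same wells by CellTiter-Glo luminescence after 30 min at RT.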
# [11] = qHTS assay to identify small molecule agonists of the progesterone receptor (PR) signaling pathway - cell viability counter screen (AID 1346799; calls by dose curve; further: nearly all actives have a fitted effect of over 45% in size)
# Method in brief: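 Counter screen in the PR-UAS-bla HEK293T wells (2% charcoal-stripped FBS, 16 h compound exposure at 37 C) after the bla read. CellTiter-Glo added, 30 min at room temperature, luminescence read as cell viability.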
# [12] = qHTS assay to identify small molecule antagonists of the TGF-beta/Smad signaling pathway - cell viability counter screen (AID 1346824); further: nearly all actives have a fitted effect of over 50% in size
# Method in brief: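 SBE-bla HEK 293T cells, incubated overnight, then compound plus 0.25 ng/mL TGF-beta1 (stock added) for 5 hr at 37 C. Viability was read in the same wells by CellTiter-Glo luminescence after 30 min at room temperature.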
# [13] = qHTS assay to identify small molecule agonists of the TGF-beta/Smad signaling pathway - cell viability counter screen (AID 1346829); further: top concentration of the series differs between compounds; nearly all actives have a fitted effect of over 45% in size
# Method in brief: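 Luminescence from CellTiter-Glo, read after a 30 min room-temperature incubation, gives cell viability of SBE-bla HEK 293T cells treated 5 hr with compounds at 37 C.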
# [14] = qHTS assay to identify small molecule agonists of the TGF-beta/Smad signaling pathway (AID 1346859; active means well fitted activation curve with a large enough effect in the signal ratio in the repeat runs, not every such curve was filed as active; the % refers to the signal ratio; further: series mostly up to about 77 µM)
# Method in brief: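 SBE-bla HEK293T cells plated overnight, then compound exposure for 5 h at 37 C. Beta-lactamase reporter read with LiveBLAzer B/G FRET substrate after 2 h at room temperature, fluorescence at 405 nm excitation, 460/530 nm emission.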
# [15] = biological target: Estrogen receptor (Homo sapiens) (UniProt P03372); assay: qHTS assay to identify small molecule agonists of the estrogen receptor alpha (ER-alpha) signaling pathway in the presence of an antagonist (AID 1259383; calls by dose curve; further: nearly all actives have a fitted effect of over 15% in size; further: potency means the concentration at half of the fitted maximal effect; on activation: top concentration of the series differs between compounds)
# Chain of Estrogen receptor (Homo sapiens) (P03372 whole entry, looked up): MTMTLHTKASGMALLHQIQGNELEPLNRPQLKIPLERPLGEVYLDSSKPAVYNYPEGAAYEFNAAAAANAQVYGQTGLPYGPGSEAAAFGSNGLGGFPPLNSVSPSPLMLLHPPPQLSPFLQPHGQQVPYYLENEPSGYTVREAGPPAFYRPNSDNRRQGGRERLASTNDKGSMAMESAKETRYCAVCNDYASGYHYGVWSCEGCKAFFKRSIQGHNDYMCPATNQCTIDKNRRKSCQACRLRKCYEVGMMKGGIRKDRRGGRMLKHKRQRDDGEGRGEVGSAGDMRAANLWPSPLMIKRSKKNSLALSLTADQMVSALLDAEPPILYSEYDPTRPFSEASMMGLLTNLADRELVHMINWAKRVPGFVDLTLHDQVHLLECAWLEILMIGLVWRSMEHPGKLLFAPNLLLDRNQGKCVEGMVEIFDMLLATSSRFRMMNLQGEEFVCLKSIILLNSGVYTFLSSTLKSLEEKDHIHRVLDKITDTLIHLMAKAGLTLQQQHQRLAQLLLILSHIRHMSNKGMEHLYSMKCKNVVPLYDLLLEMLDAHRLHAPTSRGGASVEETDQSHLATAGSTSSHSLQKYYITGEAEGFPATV
# Method in brief: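 VM7Luc4E2 cells express endogenous full-length ER-alpha with an ERE-luciferase reporter and were hormone-deprived for 5 days. Compounds at 15 concentrations were added with 10.0nM ICI-182,780 for 22hr at 37C. Luminescence was read with ONE-Glo.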
# [16] = qHTS assay to identify small molecule agonists or antagonists of the thyroid stimulating hormone receptor (TSHR) signaling pathway - wild type cell line counter screen (AID 1259384; calls by dose curve)
# Method in brief: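 Wild-type Hek293 cells, 800/well, 18 h at 37C, then compound with Ro20-1724 for 30 min RT. cAMP by HTRF (cAMP-d2/anti-cAMP cryptate), 1 h RT, fluorescence read. 15 concentrations, triplicates.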
# [17] = biological target: Thyrotropin receptor (Homo sapiens) (UniProt P16473); assay: qHTS assay to identify small molecule antagonists of the thyroid stimulating hormone receptor (TSHR) signaling pathway (AID 1259385; calls by dose curve; further: nearly all actives have a fitted effect of over 20% in size)
# Chain of Thyrotropin receptor (Homo sapiens) (P16473 whole entry, looked up): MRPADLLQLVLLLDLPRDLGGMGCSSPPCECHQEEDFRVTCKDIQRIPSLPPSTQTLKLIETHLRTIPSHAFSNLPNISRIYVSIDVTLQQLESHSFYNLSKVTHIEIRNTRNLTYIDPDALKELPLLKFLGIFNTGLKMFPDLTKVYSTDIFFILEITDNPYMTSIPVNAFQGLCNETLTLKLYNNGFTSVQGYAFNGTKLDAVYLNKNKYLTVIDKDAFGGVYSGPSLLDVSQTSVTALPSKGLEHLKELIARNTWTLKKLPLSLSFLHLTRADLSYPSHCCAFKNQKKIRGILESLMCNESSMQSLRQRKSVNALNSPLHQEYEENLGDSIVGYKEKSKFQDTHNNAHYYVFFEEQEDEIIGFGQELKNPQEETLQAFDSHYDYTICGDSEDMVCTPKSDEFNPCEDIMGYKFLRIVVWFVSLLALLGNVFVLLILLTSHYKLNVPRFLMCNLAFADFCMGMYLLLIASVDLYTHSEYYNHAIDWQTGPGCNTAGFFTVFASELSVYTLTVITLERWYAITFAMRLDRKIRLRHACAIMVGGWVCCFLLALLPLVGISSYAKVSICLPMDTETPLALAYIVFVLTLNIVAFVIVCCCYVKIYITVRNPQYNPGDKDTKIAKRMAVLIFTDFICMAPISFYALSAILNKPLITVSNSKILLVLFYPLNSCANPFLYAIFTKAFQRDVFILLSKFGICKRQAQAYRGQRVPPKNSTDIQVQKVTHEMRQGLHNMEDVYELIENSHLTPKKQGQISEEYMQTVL
# Method in brief: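 TSHR-HEK293 cells (800/well) plated 18 h, then compounds with Ro20-1724 and TSH at 1.5 ng/mL final, 30 min at room temperature. cAMP quantified by HTRF (cAMP-d2/anti-cAMP-cryptate, 1 h); 15 concentrations in triplicate.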
# [18] = biological target: Thyrotropin-releasing hormone receptor (Homo sapiens) (UniProt P34981); assay: qHTS assay to identify small molecule antagonists of the thyrotropin-releasing hormone receptor (TRHR) signaling pathway (AID 1346877; active means well fitted inhibition curve with a large enough effect in the repeat runs, not every such curve was filed as active; further: series mostly up to about 51 µM)
# Chain of Thyrotropin-releasing hormone receptor (Homo sapiens) (P34981 whole entry, looked up): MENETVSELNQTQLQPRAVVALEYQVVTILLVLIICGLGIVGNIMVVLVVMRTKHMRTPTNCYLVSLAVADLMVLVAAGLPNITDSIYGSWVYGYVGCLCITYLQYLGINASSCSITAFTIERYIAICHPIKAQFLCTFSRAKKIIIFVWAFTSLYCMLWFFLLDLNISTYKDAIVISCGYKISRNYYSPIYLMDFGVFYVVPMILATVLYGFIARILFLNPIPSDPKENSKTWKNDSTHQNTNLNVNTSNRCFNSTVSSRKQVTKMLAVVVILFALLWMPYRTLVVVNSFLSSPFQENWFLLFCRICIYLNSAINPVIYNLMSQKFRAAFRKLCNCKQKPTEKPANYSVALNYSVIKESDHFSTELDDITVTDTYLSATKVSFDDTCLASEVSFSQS
# Method in brief: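 TRHR-expressing HEK293 cells loaded with calcium dye for 2 h at 37 C; compounds pre-incubated 5 min at room temperature before TRH challenge at 1 nM final. Intracellular calcium fluorescence read kinetically for 3 min; 15 concentrations in triplicate.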
# [19] = biological target: Androgen receptor (Homo sapiens) (UniProt P10275); assay: qHTS assay to identify small molecule agonists of the androgen receptor (AR) signaling pathway in the presence of an antagonist (AID 1259381; calls by dose curve; further: nearly all actives have a fitted effect of over 15% in size)
# Chain of Androgen receptor (Homo sapiens) (P10275 whole entry, looked up): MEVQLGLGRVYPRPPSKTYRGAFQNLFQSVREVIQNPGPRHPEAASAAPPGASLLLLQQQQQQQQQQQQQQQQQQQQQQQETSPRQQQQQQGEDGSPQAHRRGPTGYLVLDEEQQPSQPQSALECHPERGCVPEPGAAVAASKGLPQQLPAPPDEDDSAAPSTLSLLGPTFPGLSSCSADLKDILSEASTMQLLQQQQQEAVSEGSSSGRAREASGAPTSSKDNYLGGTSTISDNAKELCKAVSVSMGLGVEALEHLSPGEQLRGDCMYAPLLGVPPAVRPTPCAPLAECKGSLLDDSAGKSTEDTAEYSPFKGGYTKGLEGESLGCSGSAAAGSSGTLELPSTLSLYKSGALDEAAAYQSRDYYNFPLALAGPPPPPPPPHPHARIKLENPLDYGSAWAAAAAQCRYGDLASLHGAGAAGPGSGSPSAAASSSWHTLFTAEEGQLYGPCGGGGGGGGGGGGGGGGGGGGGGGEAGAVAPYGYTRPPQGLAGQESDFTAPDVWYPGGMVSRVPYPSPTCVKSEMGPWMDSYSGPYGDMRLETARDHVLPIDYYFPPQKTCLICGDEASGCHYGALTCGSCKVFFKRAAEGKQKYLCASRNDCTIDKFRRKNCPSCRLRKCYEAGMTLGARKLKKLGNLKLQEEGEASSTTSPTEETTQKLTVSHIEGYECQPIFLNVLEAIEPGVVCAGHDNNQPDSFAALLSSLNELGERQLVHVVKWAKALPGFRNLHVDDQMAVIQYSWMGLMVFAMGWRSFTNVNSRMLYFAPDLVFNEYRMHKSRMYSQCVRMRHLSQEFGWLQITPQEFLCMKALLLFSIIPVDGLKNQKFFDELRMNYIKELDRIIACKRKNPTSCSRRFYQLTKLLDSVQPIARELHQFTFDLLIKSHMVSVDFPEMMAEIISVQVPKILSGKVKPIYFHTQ
# Method in brief: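 MDA-kb2 cells carrying MMTV-luciferase (AR/GR responsive), 3,000 cells/well, co-treated with 3.0 uM nilutamide final. Compounds at 15 concentrations, 16 hr at 37C without CO2. Luciferase luminescence read after 30 min with ONE-Glo.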
Compound,outcome [1],Potency [2],Potency [3],Potency [4],Potency [5],Potency [6],Potency [7],Potency [8],Potency [9],Potency [10],Potency [11],Potency [12],Potency [13],outcome [14],Potency [15],outcome [16],outcome [17],outcome [18],Potency [19]
C/C=C(C)/C=C/C=C(C)C,inactive,27.3 µM (active),inactive,inactive,inactive,inactive,inactive,inactive,inactive,inactive,inactive,inactive,inactive,inactive,,,,,
Clc1cc(Cl)c(Cl)cc1Cl,inactive,inactive,inactive,inactive,inactive,,inactive,inactive,inactive,inactive,inactive,inactive,inactive,inactive,inactive,,,,
CC1=C(CC(=O)O)c2cc(F)ccc2/C1=C\c1ccc(S(C)=O)cc1 (stereo unspecified),inactive,inactive,inactive,inactive,inactive,,inactive,inactive,inactive,inactive,inactive,inactive,inactive,,,inactive,inactive,,
CC(=O)CCc1ccccc1,inactive,inactive,inactive,inactive,inactive,,inactive,inactive,inactive,inactive,inactive,inactive,inactive,inactive,,inactive,inactive,,
CS(=O)(=O)Nc1ccc([N+](=O)[O-])cc1Oc1ccccc1,inactive,inactive,inactive,26.6 µM (active),inactive,inactive,48.6 µM (active) and 26.6 µM (active),inactive,inactive,inactive,inactive,inactive,inactive,inactive,,inactive,inactive,inactive,
CCC(C)C=O (stereo unspecified),inactive,inactive,4.32 µM (active) and inactive,inactive,inactive,,inactive,inactive,inactive,inactive,inactive,inactive,inactive,inactive,1.09 µM (active) and inactive,inactive,inactive,inactive,
O=C(Cl)c1c(Cl)c(Cl)c(C(=O)Cl)c(Cl)c1Cl,inactive,inactive,inactive,inactive,inactive,inactive,inactive,inactive,inactive,inactive,inactive,inactive,inactive,inactive,inactive,,,inactive,
CC1(C)O[C@@H]2C[C@H]3[C@@H]4C[C@H](F)C5=CC(=O)CC[C@]5(C)[C@H]4[C@@H](O)C[C@]3(C)[C@]2(C(=O)CO)O1,inactive,inactive,inactive,inactive,inactive,inactive,inactive,5.4 nM (active) and 6 nM (active),inactive,inactive,inactive,inactive,inactive,inactive,inactive,inactive,inactive,inactive,
COC(=O)c1ccccc1O,inactive,inactive,inactive,inactive,inactive,inactive,inactive,inactive,,inactive,inactive,inactive,inactive,inactive,inactive,inactive,inactive,inactive,
CC1Cc2ccccc2N1NC(=O)c1ccc(Cl)c(S(N)(=O)=O)c1 (stereo unspecified),inactive,inactive,inactive,inactive,inactive,,inactive,inactive,inactive,inactive,inactive,inactive,inactive,inactive,inactive,inactive,inactive,inactive,
OCCOCCOCCOCCO,inactive,inactive,inactive,inactive,inactive,inactive,inactive,inactive,inactive,inactive,inactive,inactive,inactive,inactive,inactive,inactive,inactive,inactive,
OCC1CCCO1 (stereo unspecified),inactive,inactive,inactive,inactive,inactive,,inactive,inactive,inactive,inactive,inactive,inactive,inactive,inactive,inactive,,,inactive,inactive
CC(=O)Nc1ccc(C(=O)O)cc1,inactive,inactive,inactive,inactive,inactive,inactive,inactive,inactive,inactive,inactive,inactive,inactive,inactive,inactive,inactive,inactive,inactive,inactive,
